# A selection: hits, their analogues and other compounds. The true share with any hit is near 11%.
# ERK AVP block: blocks ERK signaling stimulated by vasopressin. HEK293-V1b, vasopressin-stimulated pERK AlphaScreen. AID 995. Potency, µM (top dose mostly 57.5 µM), inactives show at the highest dose activity, negative = inhibition, actives largely listed as inhibitors. actives 0.99% (n = 72,000); note: nearly all actives have a fitted effect of over 55% in size
#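 Phosphorylated ERK1/2 detected via AlphaScreen bead proximity in lysates of V1b-expressing HEK293 cells given 25 nM vasopressin for 5 min after 30 min compound exposure (37 °C). AC50 from Hill equation; basal DMSO 0%, vasopressin 100%.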
# FLuc inh: firefly luciferase inhibition. P08659. purified firefly luciferase, luminescence, 8 min. Potency, µM (series often up to 57.1 µM), inactives show top-dose activity change, negative = inhibition, actives largely listed as inhibitors. actives 2.2% (n = 72,000). AID 411; note: nearly all actives have a fitted effect of over 40% in size
#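 Inhibition of light generation by firefly luciferase from ATP and luciferin was profiled with concentration-response curves per sample, ATP held at 10 uM within the enzyme's linear range. Plates were read by luminescence after an 8-minute ambient incubation.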
# HADH2 inhib: blocks human hydroxyacyl-CoA dehydrogenase type II; Q99714; Potency, µM (highest dose often 57.1 µM), without a hit: top-dose activity change, negative = inhibition, hits mostly inhibitors; recombinant HADH2, NADH fluorescence, beta-hydroxybutyryl-CoA; actives 3.4% (n = 73,000); note: nearly all actives have a fitted effect of over 60% in size
# Target sequence (Q99714 whole entry, looked up, one chain of several): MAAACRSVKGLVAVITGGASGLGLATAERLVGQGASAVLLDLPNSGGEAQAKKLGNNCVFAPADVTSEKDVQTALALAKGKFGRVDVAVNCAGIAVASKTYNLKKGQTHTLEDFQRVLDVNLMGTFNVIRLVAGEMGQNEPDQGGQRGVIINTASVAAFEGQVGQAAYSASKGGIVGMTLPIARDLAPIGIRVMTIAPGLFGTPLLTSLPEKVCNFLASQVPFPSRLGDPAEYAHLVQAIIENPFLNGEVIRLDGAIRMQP
#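 Activity measured as NADH fluorescence gain (360/450 nm), taken as the change between first and last reads of a 4-min kinetic run. Conditions: pH 9.0 Tris buffer, 20 nM E. coli-expressed His-tagged enzyme, 1 mM NAD+, 90 uM beta-hydroxybutyryl-CoA; 15-min compound preincubation.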
# Bst PK mod: modulators of Bacillus stearothermophilus pyruvate kinase; Potency, µM; actives 1.2% (n = 51,000); purified pyruvate kinase, luminescence ATP production; ribose 5-phosphate activator present at AC10; AID 361; in the data active = potency below about 11 µM; inconclusive = mostly about 12 µM to 25 µM;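 the screen sought inhibitors and activators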;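 note: scaled between full activation by ribose 5 phosphate and full inhibition by luteolin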
# ALOX15 inhib: blocks human 15-lipoxygenase activity; P16050; Potency, µM (highest dose often 57.1 µM), for inactives: top-dose activity change, negative = inhibition, most hits filed as inhibitors; purified 15hLO-1, xylenol orange hydroperoxide absorbance; AID 887; actives 1.4% (n = 74,000); note: nearly all actives have a fitted effect of over 55% in size
#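 Purified human 15hLO-1 (40 nM) in 25 mM Hepes pH 7.5, 0.01% Triton X-100, preincubated 15 min RT with compound, then 50 uM arachidonic acid for 6 min. Hydroperoxide read by ferrous/xylenol orange, 30 min; 573/405 nm absorbance ratio gave progress.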
# HSD17B inh: blocks hydroxysteroid 17-beta dehydrogenase activity | actives 7.6% (n = 75,000) | AID 893 | Potency, µM (top dose mostly 57.1 µM), without a hit: at the top dose activity change, negative = inhibition, most hits filed as inhibitors | recombinant HSD17B10, NADH fluorescence kinetic;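 note: the protocol describes HADH2 (HSD17B10) and not the HSD17B4 of the title; nearly all actives have a fitted effect of over 70% in size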
#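 His-tagged E. coli-expressed HADH2 at 20 nM in 100 mM Tris-HCl pH 9.0 with 0.01 % Tween-20, preincubated 15 min with compound at room temperature. Reaction with 1 mM NAD+ and 90 uM beta-hydroxybutyryl coenzyme A; NADH fluorescence (360/450 nm) read kinetically over 4 min, last minus first point.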
# The depositor's hits bear a star; i = inactive; ? = inconclusive; . = not tested or not shown; [ ] = another dose, or the depositor's remark. Unless noted, calls come from the whole dose curve; as a rule, active = well fitted curve in the direction sought with a large enough effect; inconclusive = small, poorly fitted or top-dose-only effect, or another doubt; inactive = no such curve, though single readings can be large; an effect the other way counts as inactive or inconclusive. Unless noted, % is set by controls: 0 for no effect and ±100 for the full control effect; potency is the fitted concentration of half-maximal effect.
SMILES,ERK AVP block,FLuc inh,HADH2 inhib,Bst PK mod,ALOX15 inhib,HSD17B inh
c1coc(-c2nnc3n2C2(CCCC2)Cc2ccccc2-3)c1,-18%,2%,-3%,>57,3%,20µM*
Cc1ccc(C(=O)Nc2ccc3c(c2)OCO3)cc1S(=O)(=O)N1CCCC1,?,-23%,2%,>57,0%,-6%
CCCC(C(=O)NC1CCCC1)N(CC1CCCO1)C(=O)c1snc(C(N)=O)c1N (configuration not stated),13%,1%,-25%,>57,6%,?
OC1(C(O)(c2ccc(-c3ccccc3)cc2)c2ccc(-c3ccccc3)cc2)CCCCC1,29%[11.5 µM],2%[11.4 µM],-2%[11.4 µM],.,14%[11.4 µM],2%[11.4 µM]
COc1cc2c(=O)n(CC3CCCO3)c(=O)n(CC(=O)Nc3cccc(Cl)c3)c2cc1OC (configuration not stated),-20%,1%,-8%,>57,-4%,25µM*
CSC1=N/C(=C\c2ccc(C)o2)C(=O)S1,-14%,-5%,?,.,?,-11%
c1ccc(-c2ccccc2-c2nc(-c3cccnc3)no2)cc1,2%,2%,13%,>57,0%,-15%
COc1ccc(OCC2CC3C(CCC(C)C3c3ccc(Br)cc3)C(=O)O2)cc1 (configuration not stated),9%[11.5 µM],.,-6%[11.4 µM],.,-11%[11.4 µM],-2%[11.4 µM]
CC1(C)CC[C@]2(C(=O)O)CC[C@]3(C)C(=CCC4[C@@]5(C)CC[C@H](O)C(C)(C)C5[C@H](O)C[C@]43C)C2C1 (some centres not stated),-13%,.,.,.,3%[25.6 µM],-7%
O=C(O)CCCC(=O)N(Cc1ccccc1)Cc1ccccc1,-24%,3%,2%[11.4 µM],.,4%[11.4 µM],3%
CCN(CC)S(=O)(=O)c1cccc(-c2nnc(SCC(=O)c3ccc(Cl)s3)n2C)c1,-26%,1%,?,>57,-15%,-22%
O=C(O)c1ccccc1Nc1ccccc1,17%,-4%,-14%,.,8%,-7%
O=C(Nc1nc2ccccc2[nH]1)C1CCCO1 (configuration not stated),5%,-12%,2%,.,5%,4%
COc1ccc(-c2cc(C(F)F)n3ncc(C(=O)NCCCN4CCCC4=O)c3n2)cc1,?,1%,8%,.,0%,25µM*
OCC1OC(n2cnc3c(=S)nc[nH]c32)C(O)C1O (configuration not stated),5%,.,.,.,-6%,-4%
COc1ccc(C(=O)Nc2ccc3c(c2)nc2n3CCSC2)cc1,-27%,13µM*,?,?,?,?
Cn1c(NCc2ccccc2Cl)nc2ccccc21,-21%,13µM*,-3%,.,2%,2%
O=C(O)C12CC3(C(=O)O)CC(C(=O)O)(CC(C(=O)O)(C1)C3=O)C2=O,5%[11.5 µM],0%[11.4 µM],-3%[11.4 µM],.,2%[11.4 µM],0%[11.4 µM]
COCCOC(=O)C1=C(C)NC2=C(C(=O)CC(C)(C)C2)C1c1cc2c(cc1Br)OCO2 (configuration not stated),67%,2%,?,.,?,32µM*
O[Si@](CCCN1CCCCC1)(c1ccc(F)cc1)C1CCCCC1,23%,3%,-10%,.,-9%,-5%
Nc1sc2c(c1C(=O)NC1CCS(=O)(=O)C1)CCC2 (configuration not stated),-2%,-5%,1.6µM*,>57,-28%,-15%
Nc1ncnc2c1ncn2[C@H]1O[C@@H](CO)[C@@H](O)[C@H]1N,4%[11.5 µM],0%[11.4 µM],4%[11.4 µM],.,2%[11.4 µM],2%[11.4 µM]
Cc1nc(Sc2nnnn2C)c2c3c(sc2n1)CCC3,5%,10%,-6%,>57,8%,13µM*
COc1ccccc1C(=O)N1CCCN(C(=O)c2ccccc2OC)CC1,-3%,0%,0%,>57,2%,1%
CCOC(=O)CCc1c(C)c2ccc(OCc3nn[nH]n3)cc2oc1=O,-19%,1%,20µM*,>57,-5%,25µM*
Cc1ccc(-c2nnc(SCc3ccccc3F)o2)cc1,140%,20µM*,-23%,i,-17%,-15%
Clc1ccc(OCc2nc(-c3ccncc3)no2)c(Br)c1,-24%,7.9µM*,-5%,.,7%,0%
CCCCC(C=O)CC (configuration not stated),9%,.,-2%,.,-2%,1%
COC(C1CCCCC1)C(C)C(OCc1cccc(Br)c1)C(C)CO (configuration not stated),21%[11.5 µM],.,12%[11.4 µM],.,7%[11.4 µM],2%[11.4 µM]

# Screening results as filed in PubChem.
